Data: the supplement of paper PMC10720658
± gives the standard deviation of the averaged measurements.

System: AEK1 (Tb927.3.2440)
Test: percent reduction in TR-FRET probe signal relative to DMSO control; higher = stronger displacement of ATP-site probe (binding)
Conditions: 1 µM; incubation time 1 h

Row | SMILES | percent reduction in TR-FRET probe signal [%]
1 | CO[C@@H](C)Cn1c(=O)n(C)c2cnc3ccc(-c4cncc(C(C)(C)O)c4)cc3c21 | 3.02 ± 4.9
2 | COc1cc2nccc(Oc3ccc(NC(=O)Nc4ccc(F)cc4F)c(F)c3)c2cc1OC | 10.2 ± 11
3 | CC(=O)c1c(C)c2cnc(Nc3ccc(N4CCNCC4)cn3)nc2n(C2CCCC2)c1=O.Cl | -16.8 ± 5.1
4 | CCCNC(=O)c1cn2ncnc(Nc3cc(C(=O)NC4CC4)ccc3C)c2c1C | 10.5 ± 8.4
5 | CC(C)(C)c1cc(NC(=O)Nc2ccc(-c3cn4c(n3)sc3cc(OCCN5CCOCC5)ccc34)cc2)no1 [Quizartinib (AC220)] | 9.26 ± 2.9
6 | O=C(O)c1ccc(-c2c[nH]c3ncc(-c4ccccc4)cc23)cc1C1CCCC1 | -2.47 ± 9.6
7 | CNC(=O)c1ccccc1Sc1ccc2c(/C=C/c3ccccn3)n[nH]c2c1 [Axitinib] | 52.4 ± 18
8 | Cc1nc(NC(=O)N2CCC[C@H]2C(N)=O)sc1-c1csc(C(C)(C)C)n1 | 3.71 ± 6.7
9 | N#Cc1c(O)c2c(-c3ccc(-c4ccccc4O)cc3)csc2[nH]c1=O | -7.05 ± 2.1
10 | CNC(=O)c1cc(COc2nnc(Nc3ccc(Cl)cc3)c3ccoc23)ccn1 [Telatinib] | -1.95 ± 4.8
11 | Cc1cc2c(F)c(Oc3ncnn4cc(OC[C@@H](C)OC(=O)[C@H](C)N)c(C)c34)ccc2[nH]1 | 8.47 ± 14
